Test systems include TIE1; TLK1; TLK2; TNIK; TNK1; TNK2; TNNI3K; TRKB.
Holding throughout (conditions): concentration: 1 μM, replicates: in singlicate; n = 1
For the next test, the system named is T1, TIE2.
T1 construct: gene TEK

Another test has as its system T2, TRKA.
T2 construct: gene NTRK1
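Note: KINOMEscan kinase panel screen.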

Consider `CC(C)(C)OC(=O)NC1CCCN(c2cc(-c3ccc4c(N)n[nH]c4c3)nc(N)n2)C1` (stereo not shown) [GSK2286096], for which the “%Inh” value with TIE1 is reported as 0%; with TIE2, 0%; in the test with TLK1 it was 0%; in the test on TLK2 it was 0%; in the test with TNIK, 0%; in the test on TNK1 it was 10%. Besides, the “%Inh” value in the test with TNK2 came to 13%; in the test with TNNI3K it was 6%; in the test with TRKA it was 0%; in the test with TRKB, 0%.

For the compound `Cc1cc(N2CCC(NS(=O)(=O)c3ccc(F)cc3)CC2)nc(Nc2cccc(C#N)c2)n1.O=C(O)C(F)(F)F` [GSK1653537], the “%Inh” value with TIE1 was 3%; with TIE2, 0%; in the test on TLK1, 5%; in the test with TLK2 it was 0%; in the test on TNIK, 0%; in the test with TNK1 it was 0%. Moreover, the “%Inh” value was found to be 11% in the test on TNK2, 0% with TNNI3K, 0% with TRKA and 0% in the test on TRKB.

Regarding `CN1CCC(n2cnc(-c3ccc(F)cc3)c2-c2ccnc(NC3CCNCC3)n2)CC1` [SB-229482], the “%Inh” value was 0% with TIE1; 0% with TIE2; 11% with TLK1; 0% in the test on TLK2; 1% in the test with TNIK; 16% in the test with TNK1. In addition, the “%Inh” value in the test on TNK2 is given as 0%; in the test with TNNI3K, 0%; in the test with TRKA it was 17%; with TRKB it was 26%.

For the compound `COc1cc2c(Nc3cccc(NC(=O)c4ccccc4)c3)ncnc2cc1OCCCN1CCOCC1` [GSK223810], the “%Inh” value in the test on TIE1 was 24%; in the test on TIE2 it was 0%; with TLK1, 0%; with TLK2 it was 0%; in the test on TNIK, 0%; with TNK1, 22%. The “%Inh” value in the test with TNK2 was determined as 13%; in the test on TNNI3K, 25%; in the test with TRKA, 45%; with TRKB, 0%.

As for `Nc1nc(-c2ccc3c(N)n[nH]c3c2)cc(N2CCC[C@@H](C(=O)Nc3ccccc3)C2)n1.O=C(O)C(F)(F)F.O=C(O)C(F)(F)F` [GSK2288359], the “%Inh” value in the test with TIE1 is reported as 0%; with TIE2, 0%; with TLK1, 15%; in the test with TLK2 it was 10%; with TNIK it was 0%; with TNK1, 0%. The “%Inh” value in the test with TNK2 is 1%; with TNNI3K, 5%; in the test on TRKA, 0%; in the test with TRKB, 0%.

As for `c1ccc(-c2ccc3c(-c4ccnc(Nc5ccc6c(c5)OCCO6)n4)cnn3n2)cc1` [GW818941], the “%Inh” value in the test on TIE1 was 22%; in the test on TIE2 it was 8%; in the test with TLK1 it was 0%; in the test with TLK2 it was 0%; in the test on TNIK it was 1%; with TNK1, 0%. Also, the “%Inh” value was found to be 12% with TNK2, 17% with TNNI3K, 34% in the test with TRKA and 0% with TRKB.

Regarding `COc1ccc(NC(=O)Nc2ccc(C)c(-c3ccc(C(=O)Nc4ccncc4)cc3)c2)cc1` [GSK1398475], the “%Inh” value worked out at 0% in the test with TIE1; 0% with TIE2; 19% in the test on TLK1; 0% in the test on TLK2; 0% with TNIK; 0% with TNK1. The “%Inh” value was determined as 17% with TNK2, 17% with TNNI3K, 0% with TRKA and 0% with TRKB.

For `COc1ccc(Nc2nccc(N3CCC(NC(=O)c4cccc(NC(C)=O)c4)C3)n2)cc1` (stereo not shown) [GSK1379732], the “%Inh” value in the test on TIE1, with TIE2, in the test with TLK1, with TLK2, in the test on TNIK and in the test with TNK1 was 0% in each case. For the same compound, the “%Inh” value in the test with TNK2 amounted to 7%; with TNNI3K, 7%; in the test with TRKA it was 37%; in the test with TRKB, 40%.

On to `COc1cc2ncnc(Nc3ccc(OCc4ccccc4Br)c(Cl)c3)c2cc1OC.Cl` [GI261590], for which the “%Inh” value turned out to be 0% in the test with TIE1; 3% in the test on TIE2; 0% with TLK1; 0% in the test on TLK2; 0% with TNIK; 0% with TNK1. Besides, the “%Inh” value in the test with TNK2 is given as 24%; in the test on TNNI3K, 5%; with TRKA, 0%; in the test with TRKB, 19%.

Regarding `Fc1cccc(COc2ccc(Nc3ncnc4sc(-c5ccc[nH]5)cc34)cc2Cl)c1` [GW707818], the “%Inh” value in the test with TIE1 is on record as 0%; in the test with TIE2, 16%; with TLK1, 25%; in the test on TLK2, 11%; in the test with TNIK it was 0%; with TNK1 it was 0%. The “%Inh” value in the test on TNK2 worked out at 13%; with TNNI3K it was 13%; in the test on TRKA it was 22%; in the test with TRKB, 0%.

Consider `Fc1ccc(-c2ncn(CCCNCc3ccccc3)c2-c2ccncc2)cc1`, for which the “%Inh” value came out at 23% with TIE1; 0% with TIE2; 26% in the test with TLK1; 0% in the test with TLK2; 12% with TNIK; 0% in the test with TNK1. The “%Inh” value was 13% with TNK2, 0% in the test on TNNI3K, 38% with TRKA and 3% in the test on TRKB.

For the compound `Nc1nc(-c2cccnc2)c(-c2ccnc3ccccc23)s1` [GW684083], the “%Inh” value is 6% with TIE1; 0% in the test with TIE2; 0% with TLK1; 0% in the test with TLK2; 81% in the test on TNIK; 0% in the test on TNK1. The “%Inh” value in the test with TNK2 was determined as 18%; in the test on TNNI3K it was 0%; with TRKA, 59%; in the test with TRKB, 39%.

With `CC(C)(C)c1ccc(-n2cnc3c(N)ncnc32)cc1` [SKF-97263], the “%Inh” value in the test with TIE1 came to 14%; in the test with TIE2 it was 0%; in the test on TLK1, 0%; with TLK2, 0%; in the test with TNIK, 0%; in the test with TNK1, 5%. In addition, the “%Inh” value in the test on TNK2 is given as 10%; in the test with TNNI3K, 12%; in the test on TRKA it was 18%; in the test with TRKB it was 0%.

Turning to `FC(F)(F)c1ccc(-c2cc(-c3c[nH]nc3-c3ccccn3)ccn2)cc1` [GW599550], the “%Inh” value in the test with TIE1 worked out at 4%; in the test with TIE2, 0%; with TLK1 it was 11%; with TLK2 it was 11%; in the test with TNIK it was 78%; in the test with TNK1, 0%. Moreover, the “%Inh” value came to 16% with TNK2, 0% with TNNI3K, 0% in the test on TRKA and 0% in the test with TRKB.

In the case of `CCC(CC)(CC)n1cnc2c(N)ncnc21` [SKF-97620], the “%Inh” value was 21% with TIE1; 8% with TIE2; 27% in the test on TLK1; 2% with TLK2; 100% with TNIK; 6% with TNK1. Also, the “%Inh” value in the test on TNK2 came out at 0%; in the test with TNNI3K it was 0%; with TRKA, 41%; in the test with TRKB it was 26%.

In the case of `O=C(Nc1n[nH]c2nc(-c3ccco3)c(Br)cc12)c1ccc(CN2CCCC2)cc1.O=C(O)[C@H](O)[C@@H](O)C(=O)O` [SB-742352], the “%Inh” value in the test on TIE1 is given as 0%; in the test with TIE2, 0%; with TLK1 it was 3%; in the test with TLK2 it was 0%; in the test with TNIK it was 14%; in the test on TNK1 it was 38%. Further, the “%Inh” value in the test on TNK2 is 0%; in the test on TNNI3K, 12%; with TRKA it was 18%; in the test with TRKB it was 0%.

The record behind these values is paper PMC5540273 (PLoS ONE, 2017).
